About 14,000 (4.5%) of roughly 310,000 compounds showed an effect of 50% or more. The effect is printed as a negative number. The entries come from a sample that favours strong results as a whole.
The molecules below were run against human ether-à-go-go-related gene (hERG) potassium channel (human, UniProt Q12809) (assay: primary screen, population patch clamp on CHO cells stably expressing hERG; higher = less effect of the substance).
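Further: peak tail current of the secondary pulse compared with the same well before compound.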

Sequence of human ether-à-go-go-related gene (hERG) potassium channel (Q12809 whole entry, looked up): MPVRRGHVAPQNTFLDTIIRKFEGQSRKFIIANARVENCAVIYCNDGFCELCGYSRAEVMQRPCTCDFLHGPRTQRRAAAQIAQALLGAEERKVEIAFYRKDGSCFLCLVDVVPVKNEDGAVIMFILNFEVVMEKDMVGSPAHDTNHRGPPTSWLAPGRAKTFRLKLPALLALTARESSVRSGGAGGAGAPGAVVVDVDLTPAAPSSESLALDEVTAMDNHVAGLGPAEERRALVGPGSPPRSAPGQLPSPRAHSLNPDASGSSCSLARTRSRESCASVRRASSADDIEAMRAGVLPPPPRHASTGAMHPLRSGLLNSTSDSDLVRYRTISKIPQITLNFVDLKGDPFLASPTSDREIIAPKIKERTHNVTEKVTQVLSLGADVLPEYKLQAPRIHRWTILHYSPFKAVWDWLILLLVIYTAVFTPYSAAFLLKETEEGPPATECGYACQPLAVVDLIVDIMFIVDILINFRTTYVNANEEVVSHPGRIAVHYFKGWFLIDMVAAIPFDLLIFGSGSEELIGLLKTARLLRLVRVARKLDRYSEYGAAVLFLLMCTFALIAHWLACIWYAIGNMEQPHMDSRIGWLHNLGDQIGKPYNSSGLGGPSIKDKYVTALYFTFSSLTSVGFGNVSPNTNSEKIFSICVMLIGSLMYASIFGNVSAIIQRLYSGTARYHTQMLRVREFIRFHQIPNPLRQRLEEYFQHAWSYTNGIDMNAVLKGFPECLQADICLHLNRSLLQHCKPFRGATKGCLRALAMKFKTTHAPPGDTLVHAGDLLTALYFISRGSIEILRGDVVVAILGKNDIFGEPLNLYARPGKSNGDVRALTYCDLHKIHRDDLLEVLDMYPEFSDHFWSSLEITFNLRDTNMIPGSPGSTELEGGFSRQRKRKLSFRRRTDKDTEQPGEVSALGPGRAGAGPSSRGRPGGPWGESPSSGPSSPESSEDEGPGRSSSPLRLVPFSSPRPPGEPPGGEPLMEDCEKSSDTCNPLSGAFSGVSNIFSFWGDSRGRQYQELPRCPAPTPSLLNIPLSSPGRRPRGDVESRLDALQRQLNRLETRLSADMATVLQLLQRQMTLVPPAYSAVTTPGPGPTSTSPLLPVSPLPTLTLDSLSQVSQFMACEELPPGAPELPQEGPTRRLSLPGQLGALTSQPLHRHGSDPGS

| SMILES | hERG current change (%, negative = inhibition) at 10uM [%] |
| --- | --- |
| CC(C)C(CCN1C(=O)CCC1=O)C1CCOC(C)(C)C1 (stereo not drawn) | 4.36 |
| Clc1ccc(OCc2nnc(SCc3nc4ccccc4[nH]3)n2Cc2ccco2)cc1 | -36 |
| NS(=O)(=O)c1ccc(CCNC(=S)NC2CCCC2)cc1 | 11.2 |
| Cn1nnnc1SCCNCc1ccccc1OCc1ccccc1 | -9.36 |
| COc1ccc(OC)c(CN2CCN(CCCc3ccccc3)C(CCO)C2)c1 (stereo not drawn) | -68.6 |
| CCOC(=O)C1CCN(C(=O)c2ccccc2CCc2ccccc2)CC1 | -8.95 |
| CC(=O)c1c(C)oc2ccc(N(C(C)=O)S(=O)(=O)c3cccc([N+](=O)[O-])c3)cc12 | 8.76 |
| Cc1ccc(NC(=O)C(=O)NCCN2CCN(C(=O)C(c3ccccc3)c3ccccc3)CC2)cc1 | -9.93 |
| O=c1nccc(Nc2ccccc2)[nH]1 | 16.4 |
| CCCS(=O)(=O)N1CCN(Cc2ccc(OCc3ccccc3)c(OC)c2)CC1.O=C(O)C(=O)O | -43.2 |
| Cc1cc2oc(C(=O)Nc3c(C)n(C)n(-c4ccccc4)c3=O)c(C)c2cc1C | -24 |
| C#Cc1ccc(CN2CCC(N3CCC(C(=O)NCc4ccccn4)CC3)CC2)cc1 | -72.2 |
| Cc1cccc2c1-c1sc(C(=O)NCCCN3CCCC(C)C3)cc1CO2 (stereo not drawn) | -77.9 |
| COc1ccc(N2CCN(C(=O)c3cc(-c4cc(OC)ccc4OC)nc4ccccc34)CC2)cc1 | -1.23 |
| O=C(NCC1CCCO1)C1CCN(C2CCN(Cc3cccs3)CC2)CC1 (stereo not drawn) | -64.2 |
| Cc1ccc(NC(=O)CN2CCc3ccccc3C2)cc1 | -30.3 |
| C=CCN1C(=O)S/C(=C/c2ccc(Sc3nc4ccccc4[nH]3)o2)C1=O | 3.61 |
| CCN(CC)S(=O)(=O)c1cccc(-c2nnc(SCC(=O)NC3CCCC3)n2N)c1 | 19 |
| Cc1ccc(S(=O)(=O)Nc2ccc(Cl)cn2)cc1C | 15 |
| O=C(NCCN1CCOCC1)c1ccc2c(c1)ncn2C1CCCC1 | -6.39 |
| CC(C)CNC(=O)CSc1ccc(Cl)cc1 | -3.84 |
| Cc1oc(-c2cc(F)ccc2F)nc1CN1CCN(c2ncnc3ccccc23)CC1 | -43.6 |
| CC(=O)Nc1c(Nc2ccccc2)c2ccccc2oc1=O | 3.92 |

| SMILES | hERG current change (%, negative = inhibition) at 10uM [%] |
| --- | --- |
| O=Cc1ccnc(-c2ccc(OC(=O)c3ccco3)cc2)n1 | 7.26 |
| COc1ccc(NS(=O)(=O)c2cccc(C(=O)NNC(=O)CNC(=O)c3ccco3)c2)cc1 | 12.8 |
| CCOC(=O)c1ccc(NC(=O)CNC(=O)c2ccco2)cc1 | 13.8 |
| Cl.Fc1ccc(C(OCCN2CCCC2)c2ccc(F)cc2)cc1 | -71.3 |
| Cc1ccc(NCc2nnc(SCC(=O)Nc3cccc(O)c3)n2CC2CCCO2)c(C)c1 (stereo not drawn) | -68.2 |
| CCOC(=O)N1CCN(C(=O)CN(C2CCCCC2)S(=O)(=O)c2ccc(F)cc2)CC1 | -25.3 |
| O=S(=O)(c1cccc(S(=O)(=O)N2CCC(n3nnc4ccccc43)CC2)c1)N1CCCCC1 | -55.7 |
| Cc1cccc(NC(=O)CCCCCN2C(=O)[C@@H]3Cc4ccccc4CN3C2=O)c1 | -21.7 |
| O=C(C1CCCN(Cc2cccnc2)C1)N1CCCCC1.O=C(O)C(=O)O (stereo not drawn) | 7.77 |
| CC(C)=N/N=C(\c1cccc([N+](=O)[O-])c1)C12CN3CN(CN(C3)C1)C2 | 7.66 |
| CN(C)c1cccc(NC(=O)c2ccco2)c1 | -73.3 |
| C#Cc1ccc(CN2CCC(Oc3ccc(C(=O)NCc4ccccn4)cc3)CC2)cc1 | -25 |
| O=C(O)CCCCCNC(=O)CCn1cnc2ccccc2c1=O | 5.02 |
| Cc1cccc(N2CCN(CC(O)COCc3cccs3)CC2)c1C (stereo not drawn) | -70.8 |
| COc1cccc(NC(=O)CCN2C(=O)c3cccc([N+](=O)[O-])c3C2=O)c1 | -3.85 |
| COc1cc(/C=N/NC(=O)c2ccncc2)ccc1OCCN1CCCCC1 | -3.37 |
| CC(=O)N1c2ccc(S(=O)(=O)N(C)c3cc(C)ccc3C)cc2CC1C (stereo not drawn) | -8.67 |
| CCOC(=O)C1CCCN(C(=O)/C=C/c2ccccc2[N+](=O)[O-])C1 (stereo not drawn) | -12.6 |
| CCC(C)NC(=O)Cn1c(=O)sc2ccccc21 (stereo not drawn) | 4.15 |
| O=C1NC(=O)/C(=C\c2ccc(OCc3cnc(Cl)s3)cc2)S1 | 19.9 |
| OC(CNCc1ccccc1)(c1ccc(F)cc1)c1ccc(F)cc1 | -38.1 |
| Cc1ccccc1OCCC(=O)OCC(=O)c1c(N)n(CC(C)C)c(=O)n(C)c1=O | -75.2 |
| CCc1cccc(Nc2cc(C)nc3nc(C)nn23)c1 | -25.3 |

| SMILES | hERG current change (%, negative = inhibition) at 10uM [%] |
| --- | --- |
| COc1cc(CNC23CC4CC(CC(C4)C2)C3)ccc1OCc1ccccc1.Cl | -64 |
| c1ccc2c(c1)[nH]c1c(N3CCCC3)ncnc12 | -15.2 |
| CCOC(=O)CNC(=O)CSc1nnc(-c2cccc(OC)c2)n1CC | 7.24 |
| Cc1c(CN2CCCC(C(=O)Nc3cccc(-n4cccn4)c3)C2)cnn1C (stereo not drawn) | 7.86 |
| CC(=O)N1CCN(C(=O)c2ccc(-n3c(C)ccc3C)cc2)CC1 | -1.54 |
| Cc1ccc(S(=O)(=O)Nc2cccc3cccnc23)cc1 | -12.1 |
| CCOC(=O)CCCCC(=O)c1[nH]c(=O)[nH]c1CN1CCOCC1 | 20 |
| CC(C)CCNC(=O)/C=C/c1ccc(Br)cc1 | 0.187 |
| CCn1c(CN2CCCCCC2=O)nnc1SCc1cnc(-c2ccccc2)s1 | -19.3 |
| CCOc1ccc(N(CC(=O)NCc2cccnc2)S(=O)(=O)c2ccc(F)cc2)cc1 | -13.6 |
| O=C(NCCCN1CCOCC1)c1ccc(Sc2ccc(F)cc2)c([N+](=O)[O-])c1 | -33.3 |
| Cc1ccccc1-n1ncc2c1CC(C)(C)CC2NC(=O)c1ccncc1 (stereo not drawn) | -47.4 |
| CC1CN(CC(=O)NN=C(c2ccccc2)c2ccccc2)CC(C)O1 (stereo not drawn) | 12.8 |
| COc1ccc(-n2c(=O)c3ccccc3n(CC(=O)c3ccccc3)c2=O)cc1OC | -1.32 |
| C=CCN=C1CC(C)(C)CC(=O)/C1=C(\O)CCCN1C(=O)c2ccccc2C1=O | -23.5 |
| COc1ccc(-c2cc(C)no2)cc1S(=O)(=O)N1CCN(c2ccccn2)CC1 | -63.7 |
| CCC(C)(C)n1nnnc1CN1CCC(c2nc3ccc(C)cc3[nH]2)CC1 | -48.3 |
| C=Cn1ccnc1P(=S)(c1ccc(N(C)C)cc1)c1nccn1C=C | 3.93 |
| CC(=O)N1CCN(C(=O)c2ccc(Cl)c(NC(=O)c3cccs3)c2)CC1 | -15.3 |
| COc1cccc(CNCCc2c[nH]c3ccccc23)c1OCc1ccccc1F.Cl | -55.8 |
| COC(=O)C1=NN(C(=O)c2cccc(Cl)c2)C(O)(C(C)(C)C)C1 (stereo not drawn) | 8.11 |
| O=C(O)c1cccc(CSc2nnc(Cc3ccccc3)o2)c1 | -5.18 |
| Cn1c(=O)[nH]c(=O)c2c1nc(OC(=O)c1ccccc1)n2CC(O)COc1ccccc1 (stereo not drawn) | 23.2 |

| SMILES | hERG current change (%, negative = inhibition) at 10uM [%] |
| --- | --- |
| CC(NC(N)=O)C(=O)OCC(=O)c1ccc(-c2ccccc2)cc1 (stereo not drawn) | 10.8 |
| CCOc1ccc(Cn2c3ccc(OC)cc3c3nc4ccccc4nc32)cc1 | 15.4 |
| Cn1c(SCC(=O)Nc2ccccc2F)nnc1-c1cccs1 | -24.2 |
| CCOC(=O)c1ccccc1N/C=C/C(=O)c1cccs1 | -14.9 |
| O=C(c1ccc2nccnc2c1)N1CCCC(N2CCN(c3ccc(F)cc3)CC2)C1 (stereo not drawn) | -9.66 |
| CC(=O)Nc1cccc2c1OCCO2 | 6.45 |
| Cn1c(=O)c2c(ncn2CC(COCc2ccc(Cl)cc2)OCc2ccc(Cl)cc2)n(C)c1=O (stereo not drawn) | -51.1 |
| CCN1C(=O)C(CC(=O)Nc2ccc(OC)cc2)N(CCCN2CCN(c3ccc(OC)cc3)CC2)C1=S (stereo not drawn) | -68 |
| CCOc1ccccc1/C=N/Nc1nc2c(N)ncnc2n1[C@H]1O[C@@H](CO)[C@H](O)[C@@H]1O | -9.61 |
| Nc1nc2c(nc(SCc3ccccc3Br)n2C2OC(CO)C(O)C2O)c(=O)[nH]1 (stereo not drawn) | 34.9 |
| COc1ccccc1N(CC(=O)NCCSc1ccc(Cl)cc1)S(C)(=O)=O | -6.87 |
| CCN(CC)CCNC(=O)c1cc2c(-c3ccc(Cl)cc3)nn(C)c2s1 | -69.6 |
| COc1cccc(NC(=O)CN2CCN(c3ccc(F)cc3)CC2)c1 | -17 |
| O=C1/C(=C\c2ccccc2)C2OCC=C3CN4CCC56c7ccccc7N1C5C2C3CC46 (stereo not drawn) | -53.4 |
| CCOc1ccccc1NC(=O)CCC(=O)Nc1ccc2nc(N3CCN(C)CC3)cc(C)c2c1 | 3.51 |
| O=C(O)C(=O)O.OCCNCCCOc1ccc(Cl)cc1Br | -54.9 |
| CCCCCCc1ccc(N2C[C@H](Cc3ccccc3)[C@@H](CC(=O)NCc3ccc(OC)cc3)C2=O)cc1 | -4.42 |
| CC1CN(CCCOc2ccccc2-c2ccccc2)CC(C)O1.O=C(O)C(=O)O (stereo not drawn) | -47.2 |
| Cc1cc(C)nc(OC(C(=O)O)C(OCCc2ccccc2)(c2ccccc2)c2ccccc2)n1 (stereo not drawn) | 16.3 |
| CCOC(=O)C(O)(c1ccc(NC(=S)NC(=O)c2ccc(Cl)cc2Cl)c(C)c1)C(F)(F)F (stereo not drawn) | 27.4 |
| COc1ccccc1CNC(=O)C1CC2Cn3c(nc4cc(C)c(C)cc43)C2N1C (stereo not drawn) | -27 |
